Structures can show the parent of a compound that is named as a salt.
Tested on: Vero E6 infected with SARS-CoV-2
Test: inhibition of SARS-CoV-2 cytopathic effect; higher = more antiviral protection, active = above 15
Conditions: 8.33 nM; 48 h

| SMILES | inhibition of SARS-CoV-2 cytopathic effect |
| --- | --- |
| CS(=O)(=O)c1ccc(Cn2c3c(c4cc(F)cc(F)c42)CCCC3CC(=O)O)cc1 (stereo not given) | -0.29% (inactive) |
| COc1ccc(CC(C)NCC(O)c2ccc(O)c(NC=O)c2)cc1 (stereo not given) [formoterol] | 2.33% (inactive) |
| Brc1ccc(NC2C3CC4CC(C3)CC2C4)cc1 (stereo not given) [bromantan] | -0.71% (inactive) |
| O=[N+]([O-])c1cc(Cl)ccc1S(=O)(=O)N1CCN(Cc2ccccc2)CC1 | 2.13% (inactive) |
| c1cc(Nc2cc(C3CC3)n[nH]2)nc(Nc2ccc3[nH]cnc3c2)n1 | -1.82% (inactive) |
| Oc1cc2c(cc1O)[C@@H]1c3ccc(O)c(O)c3OC[C@]1(O)C2 [hematoxylin] | 1.95% (inactive) |
| C=CC1=C(C)C2=CC3=NC(=C(CC(=O)O)C4=NC(=C(C)C4=C(O)O)C=c4[nH]c(c(C)c4CC)=CC1=N2)C(CCC(=O)O)C3C (stereo not given) [chlorophyllin] | -1.3% (inactive) |
| CC(C)COc1ccc(CNC(=O)N(Cc2ccc(F)cc2)C2CCN(C)CC2)cc1 [pimavanserin] | -0.8% (inactive) |
| CCCCc1ccc(O)cc1O [rucinol] | -3.11% (inactive) |
| CC(C)(N)CC12CC3CC(CC(C3)C1)C2 [somantadine] | -1.35% (inactive) |
| O=C1CN(/N=C/c2ccc([N+](=O)[O-])o2)C(=O)N1 [nitrofurantoin] | -0.32% (inactive) |
| Cc1c(CC(C)(C)C(=O)O)n(Cc2ccc(Cl)cc2)c2ccc(F)cc12 | 2.25% (inactive) |
| C[C@@H]1[C@H](O)[C@@H](C)/C=C/C=C/C=C/C=C/C=C/C=C/C=C/[C@H](O[C@@H]2O[C@H](C)[C@@H](O)[C@H](N)[C@@H]2O)C[C@@H]2O[C@](O)(C[C@@H](O)C[C@@H](O)[C@H](O)CC[C@@H](O)C[C@@H](O)CC(=O)O[C@H]1C)C[C@H](O)[C@H]2C(=O)O [amphotericin-b] | 0.44% (inactive) |
| C[C@]1(O)C[C@@H](c2nc(-c3ccc4ccc(-c5ccccc5)nc4c3)c3c(N)nccn32)C1 [linsitinib] | -0.2% (inactive) |
| CC/C(=C(/CC)c1ccc(OP(=O)(O)O)cc1)c1ccc(OP(=O)(O)O)cc1 [fosfestrol] | 2.21% (inactive) |
| C=C[C@@](C)(/C=C/c1ccc(O)cc1)CCC=C(C)C [bakuchiol] | 2.39% (inactive) |
| CC(C)[N+](C)(CCC(C(N)=O)(c1ccccc1)c1ccccc1)C(C)C [isopropamide-iodide] | 1.26% (inactive) |
| CN(C)CCc1c[nH]c2ccc(Cn3cncn3)cc12 [rizatriptan] | 0.07% (inactive) |
| Cc1cc(Nc2ncc(Cl)c(Nc3ccccc3S(=O)(=O)C(C)C)n2)c(OC(C)C)cc1C1CCNCC1 [ceritinib] | 1.21% (inactive) |
| CCCCCCCCCC(=O)OCCN1CCN(CCCN2c3ccccc3Sc3ccc(C(F)(F)F)cc32)CC1 [fluphenazine-decanoate] | -5.38% (inactive) |

| SMILES | inhibition of SARS-CoV-2 cytopathic effect |
| --- | --- |
| Clc1ccc2c(NCCNc3ccnc4cc(Cl)ccc34)ccnc2c1 | 0.71% (inactive) |
| CC(O)(C(=O)Nc1ccc(S(=O)(=O)c2ccccc2)cc1)C(F)(F)F (stereo not given) | 1.61% (inactive) |
| Cn1c(=O)c2c(ncn2CC2OCCO2)n(C)c1=O [doxofylline] | -2.41% (inactive) |
| CN1C[C@@H]2CN(c3ccc(-c4ccccc4)nn3)C[C@@H]2C1 | -1.9% (inactive) |
| CSCC1CN(/N=C/c2ccc([N+](=O)[O-])o2)C(=O)O1 (stereo not given) [inimur] | -0.35% (inactive) |
| NCCCC[C@H](NC(=O)[C@@H]1CCCN1C(=O)[C@@H]1CSSC[C@H](N)C(=O)N[C@@H](Cc2ccc(O)cc2)C(=O)N[C@@H](Cc2ccccc2)C(=O)N[C@@H](CCC(N)=O)C(=O)N[C@@H](CC(N)=O)C(=O)N1)C(=O)NCC(N)=O [lypressin] | 1.59% (inactive) |
| CCCCC/C=C\C/C=C\CCCCCCCC(=O)NCCCC(=O)O [GABA-linoleamide] | 4.17% (inactive) |
| CCCCCCCCCCOc1cc2c(O)c(C(=O)OCC)cnc2cc1OCC [decoquinate] | -0.75% (inactive) |
| NC(=O)c1nc(F)cnc1O [favipiravir] | -2.34% (inactive) |
| Cc1ncc(COP(=O)([O-])[O-])c(CN(CCN(CC(=O)O)Cc2c(COP(=O)([O-])O)cnc(C)c2O)CC(=O)O)c1O.[Mn].[Na+].[Na+].[Na+] [Mangafodipir (trisodium)] | -3.12% (inactive) |
| O=C(c1ccc(F)cc1)C1CCN(CCn2c(=O)[nH]c3ccccc3c2=O)CC1 [ketanserin] | -0.51% (inactive) |
| Cc1ccc(Cl)c(OCC(O)CNC(C)(C)C)c1 (stereo not given) [bupranolol] | -0.4% (inactive) |
| Cc1c(Cl)cccc1S(=O)(=O)Nc1nc(CC(=O)N2CCN(C)CC2)cs1 | 0.23% (inactive) |
| C[C@@H](O)[C@H]1C(=O)N2C(C(=O)[O-])=C(SC3Cn4cnc[n+]4C3)[C@H](C)[C@H]12 (stereo not given in full) [biapenem] | -0.04% (inactive) |
| O=S(=O)(/N=C/c1c(O)ccc2ccccc12)c1cccs1 | 2.5% (inactive) |
| O=C(CCCCCCC(=O)Nc1cccnc1)NO [pyroxamide] | -1.1% (inactive) |
| CCOC(=O)[C@@H](N)Cc1ccc(-c2cc(O[C@H](c3ccc(Cl)cc3-n3ccc(C)n3)C(F)(F)F)nc(N)n2)cc1 [telotristat-ethyl] | 2.88% (inactive) |
| CC(NCCC(c1ccccc1)c1ccccc1)c1ccccc1 (stereo not given) [fendiline] | 2.18% (inactive) |
| Nc1ncc(Cc2ccc(Br)cc2)s1 | 1.1% (inactive) |
| CO/N=C(\C(=O)N[C@@H]1C(=O)N2C(C(=O)O)=C(Cn3ccc(=N)n3CCO)CS[C@H]12)c1csc(N)n1 [Cefoselis sulfate] | -3.45% (inactive) |

— the supplement of paper PMC13380429
